The record followed here is the supplement of paper PMC7156485.
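Also: TDF is a line of transformed human dermal fibroblasts of mesenchymal origin.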

The first test relates to TDF. Kind of test: H1.0 immunofluorescence intensity relative to DMSO (% of DMSO); higher = stronger H1.0 induction, active = 120 or more. The note with it: concentration: 10 µM; 24 h. In short, it runs like this: (§1)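 Cell number or H1.0 nuclear intensity appears as percent of the plate control, based on the median of replicates. Measurements came from HCC1569 and TDF cells exposed in triplicate to compounds at 10 µM for 24 h at 37 °C, then imaged in six fields per well at ×10. Positional effects were smoothed out of HCC1569 values.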
Consider `CSc1nc(N)c2ncn(C3OC(COP(=O)([O-])OP(=O)([O-])[O-])C(O)C3O)c2n1.[Na+].[Na+].[Na+]` (configuration not stated) [2-Methylthioadenosine diphosphate trisodium], for which the H1.0 immunofluorescence intensity is 99.2 (inactive).
`CCCCCCCCCCCC(CC1OC(=O)C1CCCCCC)OC(=O)C(CC(C)C)NC=O` (configuration not stated) [Tetrahydrolipistatin]: the H1.0 immunofluorescence intensity was 99.2 (inactive).
With `NC(=O)Nc1sc(-c2ccc(F)cc2)cc1C(N)=O` [IKK-2 Inhibitor IV], the H1.0 immunofluorescence intensity was 95.8 (inactive).
For the compound `COc1ccc(C(=O)Nc2sc3c(c2C(N)=O)CCCC3)cc1OC`, the H1.0 immunofluorescence intensity is 94.4 (inactive).
Still for that read-out and setting: the result for `COc1ccc(CC2c3cc(OC)c(OC)cc3CC[N+]2(C)CCC(=O)OCCCCCOC(=O)CC[N+]2(C)CCc3cc(OC)c(OC)cc3C2Cc2ccc(OC)c(OC)c2)cc1OC.O=S(=O)([O-])c1ccccc1.O=S(=O)([O-])c1ccccc1` (configuration not stated) [Atracurium besylate] reads 94.5 (inactive); that for `CCCCCC=CCC=CCC=CC=CC(O)CCCC(=O)O` (racemic), 109 (inactive).
Still for that read-out and setting: the result for `Cc1cccc(C(=O)NCN2CCN(c3ccccc3C#N)CC2)c1.O=C(O)C=CC(=O)O` [PD 168,077 maleate] reads 97.3 (inactive).
Same read-out and setting: the result for `O=C1NC(=O)C(c2cn(CCCn3ccnc3)c3ccccc23)=C1Nc1ccccc1` [PKCb Inhibitor] reads 87.7 (inactive); that for `Cc1ncc([N+](=O)[O-])n1CCO` [Metronidazole], 99.3 (inactive); that for `COc1ccccc1N1CCN(CC(O)COc2cccc3ccccc23)CC1.Cl.Cl` (configuration not stated) [Naftopidil dihydrochloride], 101 (inactive).
As for `Nc1nc(Cl)nc2c1ncn2C1OC(COP(=O)([O-])OP(=O)([O-])OP(=O)([O-])[O-])C(O)C1O.[Na+].[Na+].[Na+].[Na+]` (configuration not stated) [2-Chloroadenosine triphosphate tetrasodium], the H1.0 immunofluorescence intensity was 89.5 (inactive).
Same read-out and setting: the result for `Cc1cc(F)c(Nc2ncnc3cc(OCc4ccccc4)ccc23)cc1O.Cl` reads 94.5 (inactive); that for `OCC1OC(n2cnc3c(NC4CCCCC4)ncnc32)C(O)C1O` (configuration not stated) [N6-Cyclohexyladenosine], 97.9 (inactive); that for `O=C(Nc1ncc(-c2cc(C(F)F)nn2-c2c(Cl)cccc2Cl)s1)C1CC1`, 176 (active).
As for `CC(=O)Nc1ccc(NC(=S)NC(=O)c2ccc(C(C)(C)C)cc2)cc1` [p53 Activator (Tenovin-1)], the H1.0 immunofluorescence intensity is 104 (inactive).
Same read-out and setting: the result for `COc1ccc(-c2ccc3c(N4CCOCC4)nc(N4CC(C)OC(C)C4)nc3n2)cc1CO` (configuration not stated) reads 87.6 (inactive).
Same read-out and setting: the result for `C=CCc1ccccc1OCC(O)CNC(C)C.Cl` (configuration not stated) [Alprenolol.HCl] reads 90.6 (inactive); that for `O=C(O)CCc1nc(-c2ccccc2)c(-c2ccccc2)o1` [Oxaprozin], 96.9 (inactive); that for `CC(CS)C(=O)N1CCCC1C(=O)O` (configuration not stated) [Captopril], 97.6 (inactive).
Same read-out and setting: the result for `Cl.Cl.N=C(N)c1ccc(N)cc1` [4-Aminobenzamidine dihydrochloride] reads 92.2 (inactive).
In the case of `Cl.Oc1ccc(Nc2nc(-c3ccc(Cl)cc3)cs2)cc1` [Sphingosine Kinase Inhibitor], the H1.0 immunofluorescence intensity was 110 (inactive).
The same measure, in the same setting: the result for `CCCCCC=CCC=CCCCCCCCC(N)=O` [Linoleamide] reads 99.6 (inactive).

For another test, the system named is HCC1569. Kind of test: H1.0 immunofluorescence intensity relative to DMSO (% of DMSO); higher = stronger H1.0 induction, active = 140 or more. The settings on record: concentration: 10 µM; 24 h. Put shortly: as §1
For the compound `O=C(OC12CC3CC(CC(C3)C1)C2)c1ccc(NCc2cc(O)ccc2O)cc1` [1-adamantyl 4-[(2,5-dihydroxybenzyl)amino]benzoate], the H1.0 immunofluorescence intensity was 109 (inactive).
Same read-out and setting: the result for `N=C(N)N1CCc2ccccc2C1` [Debrisoquin] reads 96.4 (inactive); that for `CCCCCCCCCCCCCCCCn1cc[n+](Cc2ccccc2)c1C.[I-]`, 106 (inactive); that for `C=C1C(=CC=C2CCCC3(C)C2CCC3C(C)CCCC(C)(C)O)CC(O)CC1O` (configuration not stated) [Calcitriol], 112 (inactive).
For `COc1cc2c(Nc3ccc(Br)cc3F)ncnc2cc1OCC1CCN(C)CC1` [Vandetanib], the H1.0 immunofluorescence intensity is 142 (active).
Still for that read-out and setting: the result for `CCCCCCCCCCCCCCCCCC(=O)O` [Octadecanoic acid] reads 95.3 (inactive); that for `CC=CCC=CCCC(=O)C1OC1C(N)=O` (configuration not stated) [Cerulenin], 111 (inactive); that for `O=c1cc(-c2ccccc2)oc2cc(O)c(O)cc12` [6,7-Dihydroxyflavone], 101 (inactive).
Consider `CCCCCCCCCCCCCCCCCCCCCCCC(=O)O` [Tetracosanoic acid], for which the H1.0 immunofluorescence intensity was 104 (inactive).
Same read-out and setting: the result for `NS(=O)(=O)c1cc2c(cc1Cl)NCNS2(=O)=O` [Hydrochlorothiazide] reads 89.9 (inactive); that for `CC12CC3CC(C)(C1)CC(N)(C3)C2.Cl` [Memantine hydrochloride], 98.3 (inactive); that for `COc1ccc(OC)c2c(=S)c3ccccc3[nH]c12`, 111 (inactive).
On the same count and under the same terms, the result for `Oc1cc2c(cc1O)C(c1ccccc1)CNCC2` (racemic) reads 93.5 (inactive); that for `CSc1nc(N)c2ncn(C3OC(COP(=O)([O-])OP(=O)([O-])[O-])C(O)C3O)c2n1.[Na+].[Na+].[Na+]` (configuration not stated) [2-Methylthioadenosine diphosphate trisodium], 89.7 (inactive); that for `CCCCCCCCCCCC(CC1OC(=O)C1CCCCCC)OC(=O)C(CC(C)C)NC=O` (configuration not stated) [Tetrahydrolipistatin], 90.5 (inactive).
For `NC(=O)Nc1sc(-c2ccc(F)cc2)cc1C(N)=O` [IKK-2 Inhibitor IV], the H1.0 immunofluorescence intensity was 186 (active).
The same measure, in the same setting: the result for `COc1ccc(C(=O)Nc2sc3c(c2C(N)=O)CCCC3)cc1OC` reads 121 (inactive).
The same measure, in the same setting: the result for `COc1ccc(CC2c3cc(OC)c(OC)cc3CC[N+]2(C)CCC(=O)OCCCCCOC(=O)CC[N+]2(C)CCc3cc(OC)c(OC)cc3C2Cc2ccc(OC)c(OC)c2)cc1OC.O=S(=O)([O-])c1ccccc1.O=S(=O)([O-])c1ccccc1` (configuration not stated) [Atracurium besylate] reads 110 (inactive).
Same read-out and setting: the result for `CCCCCC=CCC=CCC=CC=CC(O)CCCC(=O)O` (racemic) reads 102 (inactive); that for `Cc1cccc(C(=O)NCN2CCN(c3ccccc3C#N)CC2)c1.O=C(O)C=CC(=O)O` [PD 168,077 maleate], 99.3 (inactive).
On to `O=C1NC(=O)C(c2cn(CCCn3ccnc3)c3ccccc23)=C1Nc1ccccc1` [PKCb Inhibitor], for which the H1.0 immunofluorescence intensity is 104 (inactive).
The same measure, in the same setting: the result for `Cc1ncc([N+](=O)[O-])n1CCO` [Metronidazole] reads 99.3 (inactive); that for `COc1ccccc1N1CCN(CC(O)COc2cccc3ccccc23)CC1.Cl.Cl` (configuration not stated) [Naftopidil dihydrochloride], 101 (inactive).
`Nc1nc(Cl)nc2c1ncn2C1OC(COP(=O)([O-])OP(=O)([O-])OP(=O)([O-])[O-])C(O)C1O.[Na+].[Na+].[Na+].[Na+]` (configuration not stated) [2-Chloroadenosine triphosphate tetrasodium]: the H1.0 immunofluorescence intensity was 83.9 (inactive).
The same measure, in the same setting: the result for `Cc1cc(F)c(Nc2ncnc3cc(OCc4ccccc4)ccc23)cc1O.Cl` reads 138 (inactive); that for `OCC1OC(n2cnc3c(NC4CCCCC4)ncnc32)C(O)C1O` (configuration not stated) [N6-Cyclohexyladenosine], 92.8 (inactive); that for `O=C(Nc1ncc(-c2cc(C(F)F)nn2-c2c(Cl)cccc2Cl)s1)C1CC1`, 149 (active).
Same read-out and setting: the result for `CC(=O)Nc1ccc(NC(=S)NC(=O)c2ccc(C(C)(C)C)cc2)cc1` [p53 Activator (Tenovin-1)] reads 153 (active); that for `COc1ccc(-c2ccc3c(N4CCOCC4)nc(N4CC(C)OC(C)C4)nc3n2)cc1CO` (configuration not stated), 164 (active).
Same read-out and setting: the result for `C=CCc1ccccc1OCC(O)CNC(C)C.Cl` (configuration not stated) [Alprenolol.HCl] reads 102 (inactive); that for `O=C(O)CCc1nc(-c2ccccc2)c(-c2ccccc2)o1` [Oxaprozin], 97.7 (inactive).
As to `CC(CS)C(=O)N1CCCC1C(=O)O` (configuration not stated) [Captopril], the H1.0 immunofluorescence intensity was 96.7 (inactive).
Still for that read-out and setting: the result for `Cl.Cl.N=C(N)c1ccc(N)cc1` [4-Aminobenzamidine dihydrochloride] reads 94.1 (inactive).
On the same count and under the same terms, the result for `Cl.Oc1ccc(Nc2nc(-c3ccc(Cl)cc3)cs2)cc1` [Sphingosine Kinase Inhibitor] reads 193 (active).
The same measure, in the same setting: the result for `CCCCCC=CCC=CCCCCCCCC(N)=O` [Linoleamide] reads 99.2 (inactive).
